Measurements as given in PubChem BioAssay (NCATS).
Inconclusive results are not listed. Active and inactive are the calls of the source. Calls come from the whole dose curve; as a rule, active = well fitted inhibition curve with a large enough effect; inconclusive = small, poorly fitted or top-dose-only effect; inactive = flat fitted curve, though single readings scatter.

Legend:
[1] = system: PC26; assay: qHTS profiling for inhibitors of Plasmodium falciparum proliferation (AID 504749);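 note: 0% = DMSO vehicle and full inhibition = artemisinin control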; details: P. falciparum in erythrocytes, SYBR Green DNA, 72 h; series mostly up to 28.7 µM
Outline: (§1)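 Parasite proliferation within erythrocytes, 72 h exposure. Endpoint: SYBR Green I fluorescence after overnight lysis at room temperature. Controls: 0.29 uM artemisinin, DMSO.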

[2] = system: PC49; assay: as above; details: P. falciparum in erythrocytes, SYBR Green DNA, 72 h; series mostly up to 28.7 µM
Outline: as §1

[3] = system: SC27B; assay: as above; details: P. falciparum in erythrocytes, SYBR Green DNA, 72 h; series mostly up to 28.7 µM
Outline: as §1

[4] = system: TAB109; assay: as above; details: P. falciparum in erythrocytes, SYBR Green DNA, 72 h; series mostly up to 28.7 µM
Outline: as §1

[5] = system: TAB165; assay: as above; details: P. falciparum in erythrocytes, SYBR Green DNA, 72 h; series mostly up to 28.7 µM
Outline: as §1

[6] = system: W2; assay: as above; details: P. falciparum in erythrocytes, SYBR Green DNA, 72 h; series mostly up to 28.7 µM
Outline: as §1

[7] = system: CRL-7250; assay: Cytotoxic Profiling of Annotated Libraries Using Quantitative High-Throughput Screening (AID 1296008); details: Five cell lines viability, CellTiter-Glo ATP luminescence, 48-72 h; stronger effect = lower value; for max response: % is set by controls: 0 for no effect and ±100 for the full control effect
Outline: (§2)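 Compounds were pin-transferred onto cells and incubated 48 or 72 hr at 37 degree Celsius, 95% humidity. CellTiter-Glo was added, plates sat 10 min at room temperature, then ATP-coupled luminescence was imaged as the viability read-out.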

[8] = system: HEK293; assay: as above; details: Five cell lines viability, CellTiter-Glo ATP luminescence, 48-72 h; stronger effect = lower value
Outline: as §2

[9] = system: HaCat; assay: as above; details: Five cell lines viability, CellTiter-Glo ATP luminescence, 48-72 h; stronger effect = lower value
Outline: as §2

[10] = system: KB-3-1; assay: as above; details: Five cell lines viability, CellTiter-Glo ATP luminescence, 48-72 h, stronger effect = lower value
Outline: as §2

[11] = system: NIH3T3; assay: as above; details: Five cell lines viability, CellTiter-Glo ATP luminescence, 48-72 h; stronger effect = lower value
Outline: as §2

[12] = system: MCC-13; assay: qHTS assay to identify novel small-molecules to repurpose for Merkel cell carcinoma treatment (AID 1296009); details: MCC and control cell lines, CellTiter-Glo viability, 72 h; series mostly up to 46 µM
Outline: (§3)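 qHTS format: cells treated with library compounds in DMSO across 8 (NPC) or 11 (MIPE) concentrations. Readout after 72 hr at 37 degree celsius was CellTiter-Glo luminescence.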

[13] = system: MCC-26; assay: as above; details: MCC and control cell lines, CellTiter-Glo viability, 72 h; series mostly up to 46 µM
Outline: as §3

[14] = system: MKL-1; assay: as above; details: MCC and control cell lines, CellTiter-Glo viability, 72 h; series mostly up to 46 µM
Outline: as §3

[15] = system: MKL-2; assay: as above; details: MCC and control cell lines, CellTiter-Glo viability, 72 h; series mostly up to 46 µM
Outline: as §3

[16] = system: NIH3T3; assay: as above; details: MCC and control cell lines, CellTiter-Glo viability, 72 h; at 44.8 µM (top of the series) unless noted
Outline: as §3

[17] = system: UISO; assay: as above; details: MCC and control cell lines, CellTiter-Glo viability, 72 h; series mostly up to 46 µM
Outline: as §3

[18] = system: TAB113; assay: qHTS profiling for inhibitors of Plasmodium falciparum proliferation (AID 504749);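 note: 0% = DMSO vehicle and full inhibition = artemisinin control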; details: P. falciparum in erythrocytes, SYBR Green DNA, 72 h; series mostly up to 28.7 µM
Outline: as §1

[19] = system: HACAT; assay: qHTS assay to identify novel small-molecules to repurpose for Merkel cell carcinoma treatment (AID 1296009); details: MCC and control cell lines, CellTiter-Glo viability, 72 h; at 44.8 µM (top of the series) unless noted
Outline: as §3

[20] = system: HEK293T; assay: as above; details: MCC and control cell lines, CellTiter-Glo viability, 72 h; at 44.8 µM (top of the series) unless noted
Outline: as §3
Note: nearly all actives have a fitted effect of over 60% in size.

CN(C(=O)c1c(O)c2ccccc2n(C)c1=O)c1ccccc1
inactive: Potency [1] | Potency [2] | Potency [3] | Potency [4] | Potency [5] | Potency [6] | max response [7] 0.215% | max response [8] -2.97% | max response [9] -1.18% | max response [10] 9.88% | outcome [11] | outcome [12] | outcome [13] | outcome [14] | outcome [15] | outcome [16] | outcome [17]

O=C(OOC(=O)c1ccccc1)c1ccccc1
inactive: Potency [1] | Potency [2] | Potency [3] | Potency [4] | Potency [18] | Potency [5] | Potency [6] | outcome [7] | max response [8] 2.9% | max response [9] -8.52% | max response [10] -3.15% | outcome [11] | outcome [12] | outcome [13] | outcome [14] | outcome [15] | outcome [16] | outcome [17]

NC(=O)c1ccc([N+](=O)[O-])cc1Cl
inactive: Potency [2] | Potency [3] | max response [7] 3.21% | max response [8] -0.167% | max response [9] -15.2% | max response [10] 1.89% | outcome [11] | outcome [12] | outcome [13] | outcome [14] | outcome [15] | outcome [16] | outcome [17]

CC(C)CCCC(C)CCCC(C)CCCCC(C)CCCC(C)CCCC(C)C (centres undefined)
inactive: Potency [1] | Potency [2] | Potency [3] | Potency [4] | Potency [18] | Potency [5] | Potency [6] | outcome [7] | max response [8] -6.17% | max response [9] -19.8% | max response [10] 12.8% | max response [11] -1.47% | outcome [12] | outcome [13] | outcome [14] | outcome [15] | outcome [17]

CC(=O)OC[C@H]1O[C@@](COC(C)=O)(O[C@H]2O[C@H](COC(C)=O)[C@@H](OC(C)=O)[C@H](OC(C)=O)[C@H]2OC(C)=O)[C@@H](OC(C)=O)[C@@H]1OC(C)=O
inactive: Potency [1] | Potency [2] | Potency [6] | max response [7] 4.32% | max response [8] -4.41% | outcome [9] | max response [11] 2.21% | outcome [19] | outcome [12] | outcome [13] | outcome [14] | outcome [15] | outcome [17]

Nc1ncnc(Nc2ccccc2)n1
inactive: Potency [1] | Potency [2] | Potency [3] | Potency [4] | Potency [18] | Potency [5] | Potency [6] | max response [7] -1.48% | max response [8] -7.91% | max response [9] 0.531% | outcome [11] | outcome [12] | outcome [13] | outcome [14] | outcome [15] | outcome [16] | outcome [17]

CCOc1ccccc1O[C@H](c1ccccc1)[C@H]1CNCCO1
inactive: outcome [7] | max response [8] 2.57% | outcome [9] | max response [11] 1.71% | outcome [19] | outcome [12] | outcome [13] | outcome [14] | outcome [15] | outcome [17]

Cn1c([N+](=O)[O-])cnc1COC(N)=O
inactive: Potency [1] | Potency [2] | Potency [3] | Potency [4] | Potency [18] | Potency [5] | Potency [6] | max response [7] -9.26% | max response [8] 2.06% | max response [9] -19.4% | max response [11] 2.03% | outcome [12] | outcome [13] | outcome [14] | outcome [15] | outcome [17]

CC1CCN(CCCC(=O)c2ccc(F)cc2)CC1
inactive: Potency [1] | Potency [2] | Potency [3] | Potency [4] | Potency [18] | Potency [5] | max response [7] -0.306% | max response [8] -0.532% | outcome [9] | max response [11] -1.04% | outcome [19] | outcome [12] | outcome [14] | outcome [15] | outcome [17]

COC(=O)c1cccnc1
inactive: Potency [1] | Potency [3] | Potency [4] | Potency [18] | Potency [5] | Potency [6] | max response [7] -1.99% | outcome [8] | outcome [9] | max response [11] 0.586% | outcome [19] | outcome [20] | outcome [12] | outcome [13] | outcome [14] | outcome [15] | outcome [17]

CC(N)CCCC(C)(C)O (centres undefined)
inactive: Potency [1] | Potency [2] | Potency [3] | Potency [4] | Potency [18] | Potency [5] | Potency [6] | max response [7] -9.12% | max response [8] -17.6% | outcome [9] | outcome [11] | outcome [19] | outcome [12] | outcome [13] | outcome [14] | outcome [15] | outcome [16] | outcome [17]

CCN(CC)S(=O)(=O)c1ccc(C(=O)O)cc1
inactive: Potency [1] | Potency [2] | Potency [3] | Potency [4] | Potency [18] | Potency [5] | Potency [6] | max response [7] -2.94% | outcome [8] | max response [9] 1.67% | max response [11] -6.52% | outcome [20] | outcome [12] | outcome [13] | outcome [14] | outcome [15] | outcome [17]

O=C(O)CCC(=O)O
inactive: Potency [1] | Potency [2] | Potency [3] | Potency [4] | Potency [18] | Potency [5] | Potency [6] | max response [7] 3.26% | max response [8] 3.09% | outcome [9] | max response [11] -0.925% | outcome [19] | outcome [12] | outcome [13] | outcome [14] | outcome [15] | outcome [17]

O=C(O)COC(=O)Cc1ccccc1Nc1c(Cl)cccc1Cl
inactive: Potency [1] | Potency [2] | Potency [3] | Potency [4] | Potency [18] | Potency [5] | Potency [6] | outcome [7] | max response [8] -1.3% | outcome [9] | max response [11] 1.68% | outcome [19] | outcome [12] | outcome [13] | outcome [14] | outcome [15] | outcome [17]

Cc1cc(C)nc(NS(=O)(=O)c2ccc(N)cc2)n1
inactive: Potency [1] | Potency [2] | Potency [3] | Potency [4] | Potency [18] | Potency [5] | Potency [6] | max response [7] -8.07% | max response [8] 3.16% | max response [9] 3.39% | outcome [11] | outcome [12] | outcome [13] | outcome [14] | outcome [15] | outcome [16] | outcome [17]
